This is part of a sample that, as a whole, favours compounds with a hit. Of some 83,000 tested, about 20% had one in any assay.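 The test compound was applied at a single concentration to cells in 96-well plates for 48 hours, and percent growth was recorded.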 Active and inactive are the calls of the source. How the source made its calls: active means growth percent below 10; inactive means the rest.

For the assay, the system named is HL-60(TB) leukemia. As to the kind of experiment: NCI-60 one-dose screen, 48 h (100 = growth as untreated, 0 = no growth, -100 = all killed). Particulars: 10 µM unless noted.
As for `Nc1nc(N)c(N=Nc2ccccc2)c(-c2ccccc2)n1`, the growth is 71.4% (inactive).
Next, `COc1cccc(C(=O)NNc2nc(Cl)nc(Cl)n2)c1`: 96.2% (inactive).
The result for `CCCCCCCCN(CCCCCCCC)C(=N)c1ccnc2ccccc12` reads -68.5% (active).
Next, `CO[C@H]1CC(O[C@@H]2/C(C)=C/C[C@@H]3C[C@@H](C[C@]4(C=C[C@H](C)[C@@H](C5CCCCC5)O4)O3)OC(=O)[C@@H]3C=C(C)[C@@H](O)[C@H]4OC/C(=C\C=C\[C@@H]2C)[C@]43O)O[C@@H](C)C1O[C@H]1C[C@H](OC)[C@@H](O)[C@H](C)O1` (stereo not given in full): -50.5% (active).
As to `OCCOc1ccc(-c2cc(-c3ccccn3)nc(-c3ccccn3)c2)cc1`, the growth was -36.1% (active).
`Cc1ccccc1NS(=O)(=O)c1cccc(C(=O)Nc2ccc(Br)cc2)c1`: the growth is 27.6% [25 µM] (inactive).
Take `CCOC(=O)NNC(=S)Nc1ccccc1`: the growth was 106% (inactive).
The result for `OCCn1cc(-c2nc(-c3c[nH]c4ncccc34)cs2)c2cc(F)ccc21` reads 60.3% (inactive); that for `COc1ccc(C(=O)c2cc(C)c(OC)c(C)c2)c(OC)c1OC(=O)C(Cl)Cl`, -35.7% (active); that for `Cn1c(C(N)=O)cc2c1-c1nc(NC3CCCCC3)ncc1CCC2`, 105% (inactive).
`O=C(O)c1ccc(-c2nn(-c3ccc(C(=O)O)cc3)cc2CNc2ccc(Br)cc2)cc1`: the growth was 107% (inactive).
The result for `Nc1c(Br)cc2c(c1Br)Cc1cc([N+](=O)[O-])ccc1-2` reads 69.6% (inactive).
`CCCCCCCCSc1ncnc2c1ncn2CO`: the growth is 94.5% (inactive).
Next, `CC(C)Cn1c2c(c(=S)[nH]c1=O)CCC2`: 107% (inactive); `ClCc1c(Cl)c(Cl)c(Cl)c(CCl)c1Cl`: 80.4% (inactive).
Next, `Cc1ccc(S(=O)(=O)OC[C@@]2(C)CC[C@]3(C)CC[C@]4(C)C(=C3C2)C=C[C@@H]2[C@@]3(C)CCCNC(C)(C)[C@@H]3CC[C@]24C)cc1`: -58.4% (active); `CC(CNC(Cc1ccccc1)c1ccccc1)NC(Cc1ccccc1)c1ccccc1` (stereo not given): 26.2% (inactive).
The result for `COc1cc(/C=C/C(=O)Nc2cccnc2Nc2ccc(F)cc2)cc(OC)c1OC` reads 107% (inactive).
With `N#Cc1c(-c2ccccc2)cc(-c2ccccc2)n(CCCCC(=O)NO)c1=O`, the growth was 11% (inactive).
Next, `O=c1cc(Cl)[nH]c(=O)[nH]1`: 91.7% (inactive); `FC(F)(F)C1=NNC(c2ccc3ccccc3c2)=NN1`: 101% (inactive).
The result for `O=C(CCc1nnc2sc(Cc3ccccc3Cl)nn12)c1nc2ccccc2[nH]1` reads 104% (inactive); that for `COc1cc(C(=O)O)c(O)c(C(C)(C)C)c1`, 106% (inactive).
Next, `S=C(c1cccs1)N1CCN(c2cccc(Cl)c2)CC1`: 90.8% (inactive).
As to `COc1cccc(NC(=O)c2sc3nc4c(cc3c2N)C(O)CCC4)c1` (stereo not given), the growth is -16.8% (active).
Next, `COc1nc2c(c(=O)n1C)CN(c1ccccc1)C(=O)C(C)N2` (stereo not given): 94% (inactive).
Next, `COc1ccc(-n2c(COc3ccc(F)cc3)n[nH]c2=S)cc1`: 126% (inactive).
Next, `COc1cccc(Cc2nn3cc(-c4ccccc4)nc3s2)c1`: 69.9% (inactive); `COc1cc(/C=C/C(=O)c2ccc(F)cc2)ccc1OCCCCCOc1cc2c(cc1OC)C(=O)N1CCCC1C=N2` (stereo not given): -37.2% (active).
With `COC(=O)[C@H](Cc1cn(C)cn1)NC(=O)[C@H](CC(=O)OCc1ccccc1)NC(=O)Nc1cc(C(F)(F)F)cc(C(F)(F)F)c1`, the growth was -68.9% [100 µM] (active).
In the case of `Cn1cc(-c2nc(-c3c[nH]c4ccccc34)cs2)c2cccnc21`, the growth is 6.19% (active).
`Nc1ncc(-c2ccc3ncnc(N4CCc5ccc(Cl)cc54)c3c2)cc1C(F)(F)F`: the growth was 22.9% (inactive).
Next, `O=C1Nc2ccccc2/C1=C/C(=O)c1ccc(N2CCCC2)cc1`: -10.8% (active); `Cc1ccc(C)c(S(=O)(=O)NC2c3ccccc3Oc3ccccc32)c1`: 86.9% (inactive).
As for `c1ccc(CP(Cc2ccccc2)c2ccccc2)cc1`, the growth was 84.2% (inactive).
Next, `Cc1ccc(C(=O)NN2C(=O)CSC2c2cccc([N+](=O)[O-])c2)cn1` (stereo not given): 82.7% (inactive); `COc1cc2nc(-c3cnc(N(C)C)nc3)nc(NC3CCN(Cc4ccccc4)CC3)c2cc1OC`: -52.3% (active); `C=CC(=O)N1CCN(c2ccc3cccc(NC(=O)c4cnc(C)cn4)c3n2)CC1`: 26.6% (inactive).
For `Cc1cc(C)c(C#N)c(SCC(=O)c2sc3c(C#N)c(C)cc(C)[n+]3c2[O-])n1`, the growth was -39.3% (active).
`Cc1ccc(S(=O)(=O)n2cc(C(=O)C(=O)Nc3ccncc3)c3ccccc32)cc1`: the growth was 16.1% (inactive).

The values are drawn from PubChem BioAssay (NCI).
